Results taken from PubChem BioAssay (Tox21).
Records with an inconclusive call do not appear. The source made the active and inactive calls. Calls come from the whole dose curve; as a rule, active = well fitted curve in the direction sought with a large enough effect in the repeat runs; inconclusive = weak or mixed curves; inactive = no such curve, though single readings can be large; an effect the other way counts as inactive or inconclusive.

How the values were obtained:
[1] = qHTS RealTime-Glo MT Cell Viability Assay in HepG2 cells - 40 hour (AID 1224870); note: nearly all actives have a fitted effect of over 50% in size; note: potency is the fitted concentration of half-maximal effect
Summary of the method: (§1)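 HepG2 cells (600/well) mixed with RealTime-Glo MT reagent, settled 5 h at 37 C/5% CO2 before compound addition. Nonlytic NanoLuc luminescence from viable-cell prosubstrate reduction read repeatedly during 40 h treatment at 37 C.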

[2] = qHTS RealTime-Glo MT Cell Viability Assay in HEK293 cells - 16 hour (AID 1224872); note: nearly all actives have a fitted effect of over 50% in size; note: potency is the fitted concentration of half-maximal effect
Summary of the method: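 Nonlytic real-time viability readout: viable cells convert prosubstrate to NanoLuc substrate, giving luminescence proportional to live cell number. HEK293, 600 cells/well, compound added after 5 h, continuous culture at 37 C.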

[3] = qHTS RealTime-Glo MT Cell Viability Assay in HepG2 cells - 8 hour (AID 1224873); note: nearly all actives have a fitted effect of over 55% in size
Summary of the method: as §1

[4] = qHTS RealTime-Glo MT Cell Viability Assay in HEK293 cells - 40 hour (AID 1224874); settings: RealTime-Glo luminescence; max response: stronger effect = lower value; note: nearly all actives have a fitted effect of over 50% in size; note: potency is the fitted concentration of half-maximal effect
Summary of the method: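 Measured as luminescence from the same continuously cultured HEK293 wells at successive time points (0, 8, 16, 24, 32, 40 h) after compound addition. Reagent present from seeding; dosing at 5 h; incubation 37 C.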

[5] = A CellTox Green Cytotoxicity Assay to monitor cytotoxicity in HEK293 cells - 24 hour (AID 1224875); note: series mostly up to about 77 µM; nearly all actives have a fitted effect of over 45% in size
Summary of the method: (§2)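 Homogeneous no-lysis format: HEK293 cell suspension mixed with CellTox Green reagent, seeded, incubated 5 h at 37 C/5% CO2, then dosed by pintool with compound in DMSO.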

[6] = A CellTox Green Cytotoxicity Assay to monitor cytotoxicity in HepG2 cells - 16 hour (AID 1224876); note: nearly all actives have a fitted effect of over 45% in size; note: potency is the fitted concentration of half-maximal effect
Summary of the method: (§3)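 Fluorescent DNA-binding dye, 600 HepG2 cells/well, 5 h preincubation then compound in DMSO; same plates read at 0–40 h, 37 C.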

[7] = A CellTox Green Cytotoxicity Assay to monitor cytotoxicity in HepG2 cells - 40 hour (AID 1224879); note: nearly all actives have a fitted effect of over 40% in size; note: potency is the fitted concentration of half-maximal effect
Summary of the method: as §3

[8] = qHTS RealTime-Glo MT Cell Viability Assay in HepG2 cells - 32 hour (AID 1224877); note: nearly all actives have a fitted effect of over 55% in size
Summary of the method: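 Luminescence read-out: viable HepG2 cells reduce a prosubstrate to a NanoLuc substrate, giving a signal proportional to live cell number. Reads taken at 0, 8, 16, 24, 32 and 40 h of compound exposure at 37 C.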

[9] = A CellTox Green Cytotoxicity Assay to monitor cytotoxicity in HepG2 cells - 24 hour (AID 1224878); note: nearly all actives have a fitted effect of over 45% in size; note: potency is the fitted concentration of half-maximal effect
Summary of the method: as §3

[10] = A CellTox Green Cytotoxicity Assay to monitor cytotoxicity in HEK293 cells - 40 hour (AID 1224871); note: nearly all actives have a fitted effect of over 45% in size
Summary of the method: as §2
% is set by controls: 0 for no effect and ±100 for the full control effect.

CC(CCO)CCCC(C)(C)O (centres undefined)
inactive: Potency [1] | Potency [2] | outcome [3] | max response [4] -6.84% | Potency [5] | Potency [6] | Potency [7]

O=C(O)c1ccccc1S
inactive: Potency [1] | Potency [2] | outcome [3] | max response [4] -0.793% | Potency [6] | Potency [8] | Potency [9] | Potency [7]

[O-][N+](=Nc1ccccc1)c1ccccc1
inactive: Potency [1] | Potency [2] | outcome [3] | max response [4] -1.34% | Potency [6] | Potency [8] | Potency [9]

CCCCCN(CCCCC)C(=O)C(CCC(=O)O)NC(=O)c1ccc(Cl)c(Cl)c1 (centres undefined)
inactive: Potency [1] | Potency [2] | outcome [3] | max response [4] -6.43% | Potency [5] | Potency [8] | Potency [9] | Potency [7]

CN(C)C(=O)C(CCN1CCC(O)(c2ccc(Cl)cc2)CC1)(c1ccccc1)c1ccccc1
inactive: outcome [3]
active: Potency [1] 23.9 µM | Potency [2] 8.49 µM | Potency [4] 10.7 µM | Potency [6] 10.7 µM | Potency [9] 15.1 µM | Potency [7] 23.9 µM

CO[Si](CCCNCCC[Si](OC)(OC)OC)(OC)OC
inactive: Potency [1] | Potency [2] | outcome [3] | Potency [5] | Potency [8] | Potency [9] | Potency [7]

Cc1cc(C)cc(OCC2CNC(=O)O2)c1 (centres undefined)
inactive: Potency [1] | Potency [2] | outcome [3] | max response [4] 2.49% | Potency [5] | Potency [6] | Potency [9] | Potency [7]

CCCC(C)CO (centres undefined)
inactive: Potency [10] | Potency [2] | outcome [3] | max response [4] 8.5% | Potency [5] | Potency [6] | Potency [8] | Potency [9]

C#CC(O)CCCCC (centres undefined)
inactive: Potency [1] | Potency [2] | outcome [3] | Potency [5] | Potency [6]

C[N+](C)(C)CC[N+]1(C)Cc2c(Cl)c(Cl)c(Cl)c(Cl)c2C1
active: Potency [1] 23.9 µM
inactive: Potency [2] | outcome [3] | max response [4] 7.36% | Potency [5] | Potency [6] | Potency [9] | Potency [7]

Fc1ccccc1-c1ccccc1
inactive: Potency [1] | Potency [2] | outcome [3] | max response [4] -21.5% | Potency [6] | Potency [8] | Potency [9]

CC(C)(C)C(=O)/C=C/c1ccc(Cl)cc1
inactive: Potency [1] | Potency [2] | outcome [3] | max response [4] -0.497% | Potency [5] | Potency [6] | Potency [8] | Potency [7]

CNC(=O)c1c(I)c(NC(=O)CCCCC(=O)Nc2c(I)c(C(=O)O)c(I)c(C(=O)NC)c2I)c(I)c(C(=O)O)c1I
inactive: Potency [1] | Potency [2] | outcome [3] | max response [4] -0.381% | Potency [5] | Potency [6] | Potency [8] | Potency [7]

COc1ccc(NC(C)=O)cc1
inactive: Potency [1] | Potency [2] | outcome [3] | Potency [5] | Potency [6] | Potency [8] | Potency [9] | Potency [7]

Cc1ccc(Nc2ccc(O)c3c2C(=O)c2ccccc2C3=O)cc1
inactive: Potency [1] | Potency [2] | outcome [3] | max response [4] 7.86% | Potency [5] | Potency [8] | Potency [9]

CCN(CC)S(=O)(=O)c1ccc(C(=O)O)cc1
inactive: Potency [1] | outcome [3] | Potency [8] | Potency [9] | Potency [7]

CC12CCC(CC1=O)C2(C)C (centres undefined)
inactive: Potency [10] | Potency [2] | outcome [3] | max response [4] -2.19% | Potency [5] | Potency [6] | Potency [8]

CC(C)=CCC/C(C)=C/C(=O)O
inactive: Potency [10] | Potency [2] | outcome [3] | max response [4] 0.0826% | Potency [5] | Potency [6]

COCc1ccc(COC)cc1
inactive: Potency [10] | Potency [2] | outcome [3] | Potency [5] | Potency [6] | Potency [8] | Potency [7]

CCC(C(=O)NC(N)=O)c1ccccc1 (centres undefined)
inactive: Potency [10] | Potency [2] | outcome [3] | Potency [5] | Potency [6] | Potency [8]

O=C(O)/C=C/c1ccc(Cn2ccnc2)cc1
inactive: Potency [10] | Potency [2] | outcome [3] | max response [4] 2.89% | Potency [5] | Potency [6] | Potency [8] | Potency [9] | Potency [7]

Nc1ccc2cc(S(=O)(=O)O)ccc2c1
inactive: Potency [10] | Potency [2] | outcome [3] | Potency [5] | Potency [6] | Potency [8] | Potency [7]

OCC(CO)(CO)COCC(CO)(CO)CO
inactive: Potency [10] | Potency [2] | outcome [3] | max response [4] 9.54% | Potency [5] | Potency [6] | Potency [8] | Potency [7]

CC(C)N1C(=O)c2ccccc2C1=O
inactive: Potency [10] | Potency [2] | outcome [3] | max response [4] 4.79% | Potency [5] | Potency [6] | Potency [8] | Potency [9] | Potency [7]

CC(C)[N+](C)(C)CC(O)COc1cccc2ccccc12 (centres undefined)
inactive: Potency [10] | Potency [2] | outcome [3] | max response [4] 6.37% | Potency [5] | Potency [9] | Potency [7]

CCCCCCC(CCCCCCCCCCC(=O)OCC(COC(C)=O)OC(C)=O)OC(C)=O (centres undefined)
inactive: Potency [10] | Potency [2] | outcome [3] | max response [4] 14.5% | Potency [5] | Potency [6] | Potency [8] | Potency [7]

COC(C(=O)O)c1ccccc1 (centres undefined)
inactive: Potency [10] | Potency [2] | outcome [3] | max response [4] 2.29% | Potency [5] | Potency [8] | Potency [7]

c1cc(CN2CCCCC2)cc(OCCCNc2nc3ccccc3s2)c1
active: Potency [2] 9.52 µM | Potency [4] 9.52 µM | Potency [9] 26.8 µM | Potency [7] 23.9 µM
inactive: Potency [10] | outcome [3] | Potency [5]
